According to PubChem BioAssay AID1159580 (chemical genetic matrix, 2015):
Several values for one entry are separate records, joined by “and”; a condition that tells them apart may be missing. Equal entries are not always repeated. The campaign covered roughly 5,500 compounds. About 2,000 (36%) were called active. Not shown: some 18% with an inconclusive outcome. Cut-off read from the data, not from the text of the source: active = normalized growth mostly below about 0.91 (no sharp cut-off); inconclusive = no clear call, values can overlap the other calls; inactive = mostly above about 0.92. The list shows a part of the results.

Assay: chemical genetic growth profiling, strain panel (AID 1159580);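 note: tested at 20 µM; growth read once vehicle control cultures reached saturation at 30 °C; 1 = growth at the plate median or of vehicle wells; lower values mean less growth of the strain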
Settings: S. cerevisiae deletion strains, growth OD

Measured: normalized growth

CC(C)CC(N(C)C)C1(c2ccc(Cl)cc2)CCC1 (stereo unspecified)
inactive: locus YAL013W, strain DEP1, stronger effect = lower value 1 | locus YAL021C, strain ccr4, stronger effect = lower value 0.987 | locus YAL026C, strain drs2, stronger effect = lower value 1.01 | locus YAL030W, strain snc1, stronger effect = lower value 1.01 | locus YBL061C, strain skt5, stronger effect = lower value 1 | locus YBR009C, strain hhf1, stronger effect = lower value 1 | locus YBR021W, strain FUR4, stronger effect = lower value 0.952 | locus YBR023C, strain chs3, stronger effect = lower value 1.01 | locus YBR171W, strain sec66, stronger effect = lower value 1.01 | locus YBR229C, strain ROT2, stronger effect = lower value 0.999 | locus YBR231C, strain swc5, stronger effect = lower value 1.02 | locus YBR279W, strain paf1, stronger effect = lower value 1.01 | locus YCL011C, strain gbp2, stronger effect = lower value 0.999 | locus YCL016C, strain dcc1, stronger effect = lower value 0.994 | locus YCL029C, strain bik1, stronger effect = lower value 1.02 | locus YCL069W, strain vba3, stronger effect = lower value 1 | locus YCR088W, strain abp1, stronger effect = lower value 1.02 | locus YDL005C, strain med2, stronger effect = lower value 1.01 | locus YDL035C, strain GPR1, stronger effect = lower value 1.02 | locus YDL040C, strain nat1, stronger effect = lower value 0.999 | locus YDL074C, strain BRE1, stronger effect = lower value 1 | locus YDL101C, strain DUN1, stronger effect = lower value 1 | locus YDL134C, strain PPH21, stronger effect = lower value 1.01 | locus YDL185W, strain tfp1, stronger effect = lower value 1.01 | locus YDL192W, strain arf1, stronger effect = lower value 1.02 | locus YDR001C, strain nth1, stronger effect = lower value 0.994 | locus YDR069C, strain doa4, stronger effect = lower value 1.03 | locus YDR101C, strain arx1, stronger effect = lower value 1.01 | locus YDR137W, strain rgp1, stronger effect = lower value 1.12 | locus YDR150W, strain NUM1, stronger effect = lower value 1.01 | locus YDR159W, strain sac3, stronger effect = lower value 0.994 | locus YDR162C, strain NBP2, stronger effect = lower value 0.99 | locus YDR195W, strain ref2 1.04 | locus YDR297W, strain sur2, stronger effect = lower value 1.01 | locus YDR318W, strain mcm21, stronger effect = lower value 1.02 | locus YDR334W, strain swr1, stronger effect = lower value 1.01 | locus YDR335W, strain msn5, stronger effect = lower value 1 | locus YDR388W, stronger effect = lower value 1.02 | locus YDR392W, strain spt3, stronger effect = lower value 0.976 | locus YDR502C, strain sam2, stronger effect = lower value 1.01 | locus YEL003W, strain gim4, stronger effect = lower value 1 | locus YEL037C, strain rad23, stronger effect = lower value 1.01 | locus YEL061C, strain CIN8 (second series), stronger effect = lower value 1 | locus YEL061C, strain CIN8, stronger effect = lower value 0.993 | locus YER015W, strain faa2, stronger effect = lower value 0.982 | locus YER016W, strain bim1, stronger effect = lower value 1 | locus YER110C, stronger effect = lower value 1.01 | locus YER111C, strain swi4, stronger effect = lower value 1.01 | locus YER155C, strain BEM2 (second series), stronger effect = lower value 1.03 | locus YER155C, strain BEM2, stronger effect = lower value 0.969 | locus YER167W, strain BCK2, stronger effect = lower value 0.983 | locus YFR010W, strain ubp6, stronger effect = lower value 1.02 | locus YGL078C, strain dbp3, stronger effect = lower value 1 | locus YGL086W, strain mad1, stronger effect = lower value 1.01 | locus YGL167C, strain pmr1, stronger effect = lower value 0.997 | locus YGL173C, strain kem1, stronger effect = lower value 1 | locus YGL227W, strain vid30, stronger effect = lower value 1.01 | locus YGL240W, strain doc1, stronger effect = lower value 1.03 | locus YGL248W, strain PDE1, stronger effect = lower value 0.999 | locus YGL253W, strain hxk2, stronger effect = lower value 1 | locus YGR078C, strain PAC10, stronger effect = lower value 1.01 | locus YGR135W, strain pre9, stronger effect = lower value 1.02 | locus YGR229C, strain SMI1, stronger effect = lower value 0.986 | locus YGR252W, strain gcn5, stronger effect = lower value 1.03 | locus YHR013C, strain ard1, stronger effect = lower value 1.02 | locus YHR027C, strain rpn1, stronger effect = lower value 1 | locus YHR030C, strain SLT2, stronger effect = lower value 1.01 and 1.02 | locus YHR079C, strain IRE1 (second series), stronger effect = lower value 1.01 | locus YHR079C, strain IRE1, stronger effect = lower value 1.01 | locus YHR094C, strain hxt1, stronger effect = lower value 1.01 | locus YHR129C, strain ARP1, stronger effect = lower value 1 | locus YHR142W, strain chs7, stronger effect = lower value 1 | locus YHR200W, strain rpn10, stronger effect = lower value 1.02 | locus YIL066C, strain RNR3, stronger effect = lower value 0.997 | locus YIL073C, strain SPO22, stronger effect = lower value 1.02 | locus YIL125W, strain kgd1, stronger effect = lower value 1 | locus YIR030C, strain dcg1, stronger effect = lower value 1.01 | locus YJL092W, strain hpr5, stronger effect = lower value 1 | locus YJL095W, strain BCK1 (second series), stronger effect = lower value 1 | locus YJL095W, strain BCK1, stronger effect = lower value 1.01 and 0.998 | locus YJL115W, strain asf1, stronger effect = lower value 1.02 | locus YJL129C, strain trk1, stronger effect = lower value 1.03 | locus YJL134W, strain LCB3, stronger effect = lower value 1 | locus YJL154C, strain vps35, stronger effect = lower value 1.01 | locus YJL164C, strain tpk1, stronger effect = lower value 0.995 | locus YJL166W, strain qcr8, stronger effect = lower value 1.02 | locus YJL168C, strain set2, stronger effect = lower value 1.01 | locus YJL187C, strain SWE1 (second series), stronger effect = lower value 1.01 | locus YJL187C, strain SWE1, stronger effect = lower value 1.01 | locus YJR043C, strain POL32, stronger effect = lower value 0.999 | locus YJR066W, strain TOR1, stronger effect = lower value 0.961
